In all, about 340,000 compounds went through this assay and about 8,500 (2.5%) were called active.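 How the source made its calls: active means melting temperature shift of at least 10% of the positive control shift, at one fixed dose; inactive means the rest.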 Many of the other results were omitted from the sample, so actives are more common in it than they were.
Each compound was assayed on Glutamate receptor ionotropic, NMDA 3A (GRIN3A) ligand-binding domain (assay: binders of NR3A ligand-binding domain, primary screen, biophysical, differential scanning fluorimetry, uHTS (AID 1259313)). Details: NR3A LBD differential scanning fluorimetry, at 25 µM, hits give high values, 0% = protein alone, 100% = glycine-bound protein.

Tm shift relative to glycine control, inactive:
O=C(NCCCN1CCOCC1)c1cc2c(s1)CCC2 1.5%
Cn1c(SCc2ccc(F)cc2)nnc1-c1ccncc1 1.71%
O=C(NCCc1c[nH]c2ccccc12)c1cc2ccccc2oc1=O -6.92%
COCCN1C(=O)N(c2ccc(Cl)cc2)C(=O)C1CC(=O)Nc1cc(OC)cc(OC)c1 (configuration not stated) 0.08%
COc1ccc2[nH]c(C(=O)Nc3ccccc3Cl)cc2c1 1.25%
O=C(CO/N=C/c1ccc(OC(F)F)cc1)NCc1ccc(F)cc1 -0.25%
CC1CCCN(C(=O)Cn2c(=O)oc3cc(S(=O)(=O)N4CCCCC4C)ccc32)C1 (configuration not stated) -0.87%
C[C@@H]1NC(=O)c2cc([N+](=O)[O-])cc(F)c2NCCC[C@@H](C(N)=O)NC(=O)[C@H](CC(N)=O)NC1=O 1.79%
O=C(Nc1c(Br)cc2c(c1Br)Cc1cc([N+](=O)[O-])ccc1-2)C(Cl)Cl -1.4%
CC(C)(C)NC(=O)c1cc(NC(=O)c2ccco2)cc(NC(=O)c2ccco2)c1 1.37%
Cc1ccc(S(=O)(=O)N(C)c2ccc(OCC(=O)NC3=NCCS3)cc2)cc1 -0.31%
Cn1cc(/C=C/C(=O)N2CCCC(C(=O)c3ccc(C(F)(F)F)cc3)C2)cn1 (configuration not stated) 1.32%
N#C/C(C(=S)Nc1ccccc1)=C1/NN=C(N2CCOCC2)N1c1ccccc1 1.45%
COc1ccc(CNC(=O)CNC(=O)c2sc3ccccc3c2Cl)cc1OC 1.07%
O=C(Nc1cc(C(F)(F)F)ccc1Cl)C(=O)N1CCCCC1 -10.1%
CCOC(=O)Cc1ncccc1C(=O)Nc1ccc(OC)cc1 -0.6%
Cc1cc(C)c2c(c1)c(C)cc1nnc(SCC(=O)NCc3ccco3)n12 9.65%
CCOC(=O)NNc1cc(C(F)(F)F)ccn1 0%
O=C(CNC(=O)c1ccc(Br)o1)Nc1ccccc1 2.09%
COc1ccc(CCNC2=C(Cl)C(=O)N(Cc3ccccc3)C2=O)cc1OC 2.81%
CCN(CC)CCNCc1ccc(OCc2ccc(Cl)nc2)c(OC)c1 8.95%
COc1cc(OC)cc(-c2cc3ccc(F)cc3cn2)c1 1.79%
O=C(Nc1ccc(Cl)cc1)Nc1ccc(C(=O)N2CCOCC2)cc1 2.25%
O=C(O)CC1(CC(=O)Nc2cccc(C(F)(F)F)c2)CCCC1 -1.43%
Cc1ccc(C(=O)N/N=C/c2cccc3ccccc23)cn1 -0.89%
CCOC(=O)c1sc(=NC(=O)c2ccc(Br)cc2)n(C)c1C -1.61%
O=C(CNC(=O)[C@@H]1Cc2ccccc2CN1)NC1CCCCC1 -12.5%
CCN(CC(=O)Nc1cc(Cl)ccc1C)C(=O)CN1C(=O)NC2(CCCC2)C1=O 0.97%
Cc1c(Cl)cccc1NC(=O)CC1SC(=NCC2CCCO2)NC1=O (configuration not stated) -1.26%
CC(C)N(C(=O)CSc1nnc(NC2CC2)s1)c1ccccc1 -1.56%
Cc1ccc(S(=O)(=O)NNC(=O)Nc2cccc3ccccc23)cc1 1.46%
Cc1cccc(NC(=O)Cn2c(=O)n(Cc3ccccc3)c(=O)c3c(C)c(C)sc32)c1 8.62%
CCCN(CCC)S(=O)(=O)c1cc2c(cc1Br)CCN2C(=O)CC -0.99%
Cc1csc(NC(=O)CSc2nc(=O)cc(N)n2-c2ccc(F)cc2)n1 -0.09%
CC(C)(CNC(=O)CNC(=O)C1CCCCC1)N1CCOCC1 -1.27%
CN(c1ccccc1)S(=O)(=O)c1cc(C(=O)Nc2nc3ccccc3[nH]2)ccc1Cl -0.62%
C[n+]1ccc(/C=C/c2c[nH]c3ccccc23)cc1 -3.88%
O=C(O)c1cscn1 -2.23%
O=c1[nH]c(CSc2ncc(-c3ccc(F)cc3)n2Cc2ccco2)nc2ccccc12 -0.27%
Cc1c(C(=O)NNC(=O)c2ccncc2)oc2ccccc12 2.4%
Cc1cc(C)c(NC(=O)CSc2nc3ccncc3[nH]2)c(C)c1 -0.53%
Cc1cc(Nc2cccc(C)c2C)n2ncnc2n1 1.12%
CCN(CC)c1ccc(C(=O)NNC(=O)CCc2nc3ccccc3c(=O)[nH]2)cc1 -0.56%
O=C(CSc1nnc(-c2ccncc2)o1)NCc1ccc(Cl)cc1 1.65%
COc1ccccc1NC(=O)Nc1nnc(Cc2ccc(F)cc2)s1 -6.85%

Tm shift relative to glycine control, active:
CNC(=O)c1sc(Nc2ccc(OCc3ccccc3)cc2)nc1C 33.7%
O=C(N/N=C/c1ccccn1)c1cccc(NC(=O)c2ccc(Cl)cc2)c1 21.2%
Cc1cc([N+](=O)[O-])ccc1NC(=O)c1ccc(NC(=O)C(C)C)cc1 13.6%
Cc1c(CC(=O)NCC(=O)NCC(=O)O)c(=O)oc2cc3oc4c(c3cc12)CCCC4 31.7%
O=C(Cn1nnc(-c2ccccc2)n1)N/N=C/c1ccc(-c2ccc(Cl)cc2)o1 384%
S=C(NCC1COc2ccccc2O1)Nc1ccc(Br)cc1 (configuration not stated) 14.7%
COc1cccc(CC2(CO)CCCN(Cc3ccc(OC(F)F)cc3)C2)c1 (configuration not stated) 25.6%
S=C(NCCCc1ccccc1)Nc1ccc(Br)cc1 10.2%
O=C(Nc1nnc(SCc2ccc(Cl)cc2Cl)s1)C1COc2ccccc2O1 (configuration not stated) 15.3%
Cc1cc(=O)oc2cc(OCC3CC(c4ccccc4Cl)=NO3)ccc12 (configuration not stated) 11.5%
C/C(N)=C(/C#N)C(=O)COC(=O)c1cc(-c2cccc(Br)c2)nc2ccccc12 30.1%
CCOC(=O)CNc1nc(Cl)nc(Nc2ccc(OC)cc2OC)n1 13.1%

From PubChem BioAssay AID1259313 (Sanford-Burnham Center for Chemical Genomics, 2017)
